For part of these data: Entries with a potency or affinity are not part of this list.
Columns and labels:
Set-up in all cases: scale not given: direction of the effect not stated beside the values
[1] = molecular target: Protein translocase subunit SecA (Escherichia coli (strain K12)) (UniProt P10408); assay: Assay to Identify E. coli SecA ATPase Inhibitors; format: functional; conditions: 30 µM
[2] = molecular target: T1, Ubiquitin-activating enzyme e1, putative (Leishmania donovani (strain BPK282A1)) (UniProt E9BSI1); assay: Leishmania donovani Ubiquitin Activating Enzyme (LdE1); format: functional; conditions: 30 µM
T1 sequence (whole entry): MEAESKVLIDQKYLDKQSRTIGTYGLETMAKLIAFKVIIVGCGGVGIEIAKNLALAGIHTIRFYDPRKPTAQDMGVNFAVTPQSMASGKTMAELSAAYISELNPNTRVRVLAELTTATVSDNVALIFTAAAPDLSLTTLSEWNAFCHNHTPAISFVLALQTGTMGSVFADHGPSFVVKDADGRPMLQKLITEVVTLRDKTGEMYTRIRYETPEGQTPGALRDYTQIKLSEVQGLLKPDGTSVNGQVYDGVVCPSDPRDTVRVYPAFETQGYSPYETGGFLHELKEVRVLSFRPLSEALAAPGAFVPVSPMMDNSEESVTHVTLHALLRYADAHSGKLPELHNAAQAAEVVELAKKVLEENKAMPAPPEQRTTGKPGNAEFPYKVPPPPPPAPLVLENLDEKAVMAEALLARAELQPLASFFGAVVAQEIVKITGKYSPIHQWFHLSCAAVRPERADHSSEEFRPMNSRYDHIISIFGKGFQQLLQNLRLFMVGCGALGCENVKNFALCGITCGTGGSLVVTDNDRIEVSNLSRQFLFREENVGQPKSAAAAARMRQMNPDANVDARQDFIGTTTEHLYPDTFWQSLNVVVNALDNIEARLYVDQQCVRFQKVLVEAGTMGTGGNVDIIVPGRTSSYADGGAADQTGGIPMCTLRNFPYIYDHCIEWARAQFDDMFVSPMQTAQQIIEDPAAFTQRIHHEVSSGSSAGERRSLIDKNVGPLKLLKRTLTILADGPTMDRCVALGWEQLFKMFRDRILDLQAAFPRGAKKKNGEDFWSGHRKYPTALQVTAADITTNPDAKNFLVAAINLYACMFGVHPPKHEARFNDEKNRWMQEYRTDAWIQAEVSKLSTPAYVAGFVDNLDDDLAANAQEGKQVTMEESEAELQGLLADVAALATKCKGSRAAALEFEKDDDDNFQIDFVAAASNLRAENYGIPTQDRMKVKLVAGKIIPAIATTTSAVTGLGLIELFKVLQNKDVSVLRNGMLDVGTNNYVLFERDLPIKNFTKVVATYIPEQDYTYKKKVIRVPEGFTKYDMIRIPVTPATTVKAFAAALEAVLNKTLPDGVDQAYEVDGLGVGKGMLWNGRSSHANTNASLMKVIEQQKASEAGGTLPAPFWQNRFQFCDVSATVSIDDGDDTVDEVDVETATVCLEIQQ

[3] = molecular target: Sialic acid-binding Ig-like lectin 9 (Homo sapiens) (UniProt Q9Y336); assay: Hs-Siglec9 ALPHAscreen SOP 20170721; conditions: 10 µM
Trypanosoma cruzi = assay: Trypanosoma cruzi phosphomannomutase and mannose-1-phosphate guanylyltransferase assay; format: functional; conditions: 10 µM
[4] = molecular target: T2, Arginase-2, mitochondrial (Homo sapiens) (UniProt P78540); assay: in vitro enzyme assay to detect the production of urea directly proportional to the activity of Arginase II; format: functional; conditions: 33.3 µM; also: in the data most compounds retested in dose-response had high values
T2 sequence (whole entry): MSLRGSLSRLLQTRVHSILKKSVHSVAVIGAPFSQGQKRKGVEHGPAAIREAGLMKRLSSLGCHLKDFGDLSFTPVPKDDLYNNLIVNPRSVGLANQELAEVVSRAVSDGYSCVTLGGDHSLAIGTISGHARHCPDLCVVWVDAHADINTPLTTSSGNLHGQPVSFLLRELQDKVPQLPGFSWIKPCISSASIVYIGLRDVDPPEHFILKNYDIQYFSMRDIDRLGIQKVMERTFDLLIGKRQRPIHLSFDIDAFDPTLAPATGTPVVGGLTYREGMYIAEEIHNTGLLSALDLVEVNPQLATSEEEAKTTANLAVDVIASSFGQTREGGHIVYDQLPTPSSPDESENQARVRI

[5] = molecular target: T3, Proteasome subunit beta (Trypanosoma cruzi) (UniProt O96673); assay: Trypanosoma cruzi proteasome chymotrypsin-like activity (TcProtChymo) assay.; also: in the data most compounds retested in dose-response had high values; format: functional; conditions: 9.37 µM
T3 sequence (whole entry): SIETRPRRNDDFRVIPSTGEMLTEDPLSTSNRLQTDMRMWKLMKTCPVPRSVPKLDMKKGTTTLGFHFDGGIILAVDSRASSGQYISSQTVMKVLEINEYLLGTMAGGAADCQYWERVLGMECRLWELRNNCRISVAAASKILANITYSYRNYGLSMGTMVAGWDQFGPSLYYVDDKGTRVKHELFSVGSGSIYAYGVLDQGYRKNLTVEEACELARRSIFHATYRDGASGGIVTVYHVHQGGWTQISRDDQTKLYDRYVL

Homo sapiens = species: Homo sapiens; assay: To identify inhibition of the IFN signalling (Jak-Stat) pathway via expression of an eGFP reporter gene under the control of an IFN-stimulated response element (ISRE) containing MxA promoter.; format: functional; conditions: 30 µM
[6] = molecular target: T4, Tyrosyl-tRNA synthetase, putative (Trypanosoma cruzi (strain CL Brener)) (UniProt Q4DSP6); assay: Trypanosoma cruzi tyrosyl tRNA synthetase (TcYRS) _High Tyrosine SOP; format: functional; conditions: 30 µM; also: in the data most compounds retested in dose-response had high values
T4 sequence (whole entry): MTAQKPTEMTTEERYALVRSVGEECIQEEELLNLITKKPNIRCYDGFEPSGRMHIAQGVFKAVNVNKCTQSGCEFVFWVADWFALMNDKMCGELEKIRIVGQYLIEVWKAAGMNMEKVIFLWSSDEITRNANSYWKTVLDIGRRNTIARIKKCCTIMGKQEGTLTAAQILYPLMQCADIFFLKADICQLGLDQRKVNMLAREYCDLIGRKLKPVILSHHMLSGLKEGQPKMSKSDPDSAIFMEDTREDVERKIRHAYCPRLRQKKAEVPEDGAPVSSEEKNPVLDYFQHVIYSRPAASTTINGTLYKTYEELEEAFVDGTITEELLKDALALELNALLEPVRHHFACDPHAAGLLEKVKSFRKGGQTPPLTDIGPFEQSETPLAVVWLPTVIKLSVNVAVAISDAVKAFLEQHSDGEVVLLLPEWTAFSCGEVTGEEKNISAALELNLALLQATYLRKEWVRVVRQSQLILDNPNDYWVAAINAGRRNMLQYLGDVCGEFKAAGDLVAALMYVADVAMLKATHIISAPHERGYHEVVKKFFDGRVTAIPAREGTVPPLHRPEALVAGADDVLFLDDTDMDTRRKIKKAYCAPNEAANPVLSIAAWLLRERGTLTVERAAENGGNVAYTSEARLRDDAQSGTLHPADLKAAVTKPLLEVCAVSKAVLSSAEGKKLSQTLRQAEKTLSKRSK

[7] = molecular target: T4, Tyrosyl-tRNA synthetase, putative (Trypanosoma cruzi (strain CL Brener)); assay: Trypanosoma cruzi tyrosyl tRNA synthetase (TcYRS) SOP; format: functional; conditions: 30 µM
[8] = molecular target: Chromo domain-containing protein 1 (Saccharomyces cerevisiae (strain ATCC 204508 / S288c) (Baker's yeast)) (UniProt P32657); assay: ScCHD-1 Enzyme Inhibition Assay; format: functional; conditions: 30 µM; also: in the data most compounds retested in dose-response had high values
Chromo domain-containing protein 1 (Saccharomyces cerevisiae (strain ATCC 204508 / S288c) (Baker's yeast)), sequence (P32657 whole entry, the tested form may be a part): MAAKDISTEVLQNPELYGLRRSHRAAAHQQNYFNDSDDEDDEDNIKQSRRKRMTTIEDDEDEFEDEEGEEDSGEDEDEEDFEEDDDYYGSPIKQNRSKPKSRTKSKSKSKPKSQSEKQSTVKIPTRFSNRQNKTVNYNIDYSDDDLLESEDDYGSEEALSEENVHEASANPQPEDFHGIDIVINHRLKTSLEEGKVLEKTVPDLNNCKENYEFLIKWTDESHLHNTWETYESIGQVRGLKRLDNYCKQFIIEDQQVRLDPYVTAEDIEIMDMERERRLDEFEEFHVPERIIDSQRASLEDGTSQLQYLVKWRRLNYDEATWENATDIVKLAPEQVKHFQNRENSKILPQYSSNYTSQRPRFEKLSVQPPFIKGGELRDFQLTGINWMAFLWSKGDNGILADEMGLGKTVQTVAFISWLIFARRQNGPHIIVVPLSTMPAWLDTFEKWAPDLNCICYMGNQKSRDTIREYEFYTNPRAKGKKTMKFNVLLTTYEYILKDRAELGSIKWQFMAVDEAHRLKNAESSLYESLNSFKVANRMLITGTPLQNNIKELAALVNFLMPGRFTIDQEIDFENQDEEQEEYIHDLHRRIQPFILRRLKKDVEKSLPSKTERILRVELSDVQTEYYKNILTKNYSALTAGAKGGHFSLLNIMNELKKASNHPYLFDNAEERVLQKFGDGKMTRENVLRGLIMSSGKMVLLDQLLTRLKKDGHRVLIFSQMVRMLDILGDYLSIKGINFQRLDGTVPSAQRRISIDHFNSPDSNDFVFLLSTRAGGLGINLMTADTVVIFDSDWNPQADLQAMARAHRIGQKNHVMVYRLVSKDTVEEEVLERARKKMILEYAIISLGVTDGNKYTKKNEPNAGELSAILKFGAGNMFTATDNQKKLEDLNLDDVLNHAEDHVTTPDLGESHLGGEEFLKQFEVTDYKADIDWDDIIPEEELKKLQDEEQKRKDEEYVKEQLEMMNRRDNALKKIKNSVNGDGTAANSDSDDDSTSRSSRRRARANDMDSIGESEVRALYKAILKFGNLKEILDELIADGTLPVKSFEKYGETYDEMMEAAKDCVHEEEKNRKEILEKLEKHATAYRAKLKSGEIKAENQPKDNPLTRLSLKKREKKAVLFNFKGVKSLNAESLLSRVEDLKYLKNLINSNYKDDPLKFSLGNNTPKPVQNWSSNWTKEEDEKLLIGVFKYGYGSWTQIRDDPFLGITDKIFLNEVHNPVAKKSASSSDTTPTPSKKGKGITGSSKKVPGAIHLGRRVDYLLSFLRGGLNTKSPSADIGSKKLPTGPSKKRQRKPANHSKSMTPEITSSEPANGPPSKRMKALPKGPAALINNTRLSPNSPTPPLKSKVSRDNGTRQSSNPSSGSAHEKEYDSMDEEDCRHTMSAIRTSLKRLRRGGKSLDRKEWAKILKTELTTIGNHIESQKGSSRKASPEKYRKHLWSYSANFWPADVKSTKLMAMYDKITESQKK

Protein translocase subunit SecA (Escherichia coli (strain K12)), sequence (P10408 whole entry): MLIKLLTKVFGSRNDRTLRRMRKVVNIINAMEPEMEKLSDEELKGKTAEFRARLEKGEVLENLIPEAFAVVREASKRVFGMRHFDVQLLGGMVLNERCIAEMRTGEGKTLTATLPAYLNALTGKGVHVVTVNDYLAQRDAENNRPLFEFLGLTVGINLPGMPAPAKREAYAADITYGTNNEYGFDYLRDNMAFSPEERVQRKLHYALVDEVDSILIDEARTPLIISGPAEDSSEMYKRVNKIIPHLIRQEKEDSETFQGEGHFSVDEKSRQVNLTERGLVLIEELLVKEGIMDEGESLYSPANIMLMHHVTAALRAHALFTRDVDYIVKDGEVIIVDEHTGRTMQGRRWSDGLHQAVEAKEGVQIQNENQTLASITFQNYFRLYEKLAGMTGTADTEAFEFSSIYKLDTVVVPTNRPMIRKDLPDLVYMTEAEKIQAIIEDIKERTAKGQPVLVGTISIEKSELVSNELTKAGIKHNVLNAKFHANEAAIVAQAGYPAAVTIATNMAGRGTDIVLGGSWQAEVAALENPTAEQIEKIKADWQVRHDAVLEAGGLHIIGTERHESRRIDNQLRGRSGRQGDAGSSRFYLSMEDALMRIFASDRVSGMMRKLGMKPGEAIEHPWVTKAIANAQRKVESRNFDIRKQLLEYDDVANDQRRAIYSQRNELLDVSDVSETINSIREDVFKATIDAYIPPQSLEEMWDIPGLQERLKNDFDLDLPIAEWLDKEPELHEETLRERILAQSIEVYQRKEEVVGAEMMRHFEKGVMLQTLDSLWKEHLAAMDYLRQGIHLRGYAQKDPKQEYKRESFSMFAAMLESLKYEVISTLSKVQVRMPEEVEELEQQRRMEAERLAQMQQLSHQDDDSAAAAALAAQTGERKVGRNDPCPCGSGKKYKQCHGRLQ
Sialic acid-binding Ig-like lectin 9 (Homo sapiens), sequence (Q9Y336 whole entry): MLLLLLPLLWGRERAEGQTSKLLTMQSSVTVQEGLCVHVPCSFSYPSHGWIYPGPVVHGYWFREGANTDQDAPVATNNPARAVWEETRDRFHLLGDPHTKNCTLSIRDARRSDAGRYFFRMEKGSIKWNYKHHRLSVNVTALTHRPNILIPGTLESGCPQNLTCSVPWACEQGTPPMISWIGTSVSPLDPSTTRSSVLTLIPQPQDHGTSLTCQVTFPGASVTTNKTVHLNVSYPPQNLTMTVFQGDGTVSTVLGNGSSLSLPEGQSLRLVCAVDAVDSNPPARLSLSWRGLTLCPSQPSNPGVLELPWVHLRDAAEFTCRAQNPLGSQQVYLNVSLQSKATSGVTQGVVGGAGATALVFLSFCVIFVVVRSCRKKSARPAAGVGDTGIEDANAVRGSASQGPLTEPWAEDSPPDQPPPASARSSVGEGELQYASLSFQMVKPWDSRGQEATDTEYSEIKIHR

Structure (SMILES) | Percent Effect [1] [%] | Percent Effect [2] [%] | Percent Effect [3] [%] | Percent Effect (Trypanosoma cruzi) [%] | Percent Effect [4] [%] | Percent Effect [5] [%] | Percent Effect (Homo sapiens) [%] | Percent Effect [6] [%] | Percent Effect [7] [%] | Percent Effect [8] [%]
CC(C)(C)c1nnc(CN2CCCC(Cn3cncn3)C2)o1 (stereo not given) | -2.1 | -2.56 | 0.0313 | 4.41 | 0.41 | -1.79 | 8 | 2.39 | 1.21 | -1.8
Cc1ccc(NC2CCN(C(=O)c3cccc4ncccc34)CC2)nn1 | -3.89 | 5.33 | -2.08 | -0.803 | 3.99 | -1.61 | 9.09 | 13.2 | 15.4 | -8.9
CCCC(=O)N1CCC2(CC1)CC(NC(C)=O)c1ccccc1O2 (stereo not given) | 0.455 | 1.3 | -0.437 | -4.69 | 7.31 | -0.0858 | 6.03 | -1.93 | -5 | -2.27
CC(C)N(C)C(=O)CN1CCCC(c2ccc(C(=O)O)cc2)C1 (stereo not given) | -2.28 | 18.9 | -0.275 | 0.485 | -66.1 | 12.3 | 29.1 | 5.85 | 19.5 | -6.15
CC(C)N1CCO[C@H]2CN(C(=O)c3ccoc3)C[C@H]21 | -6.85 | 3.9 | -7.81 | -1.66 | 2.43 | 4.85 | 0.754 | 5.79 | 10.3 | 3.83
CCS(=O)(=O)N1CCC2(CC1)CN(Cc1ccccn1)C(=O)CO2 | 2.67 | 1.3 | 1.21 | -0.487 | 1.62 | 3.44 | -2.87 | -1.58 | 0 | 2.48

— ChEMBL document CHEMBL3988442, “University of Dundee, Small-Polar-MMV Screening Library” (2021)
